In PubChem BioAssay (NCATS):
Results filed as inconclusive are left out. Active and inactive are the calls of the source. Unless noted, calls follow the shape of the dose curve; as a rule, active = well fitted curve in the direction sought with a large enough effect; inconclusive = small, poorly fitted or top-dose-only effect, or another doubt; inactive = no such curve, though single readings can be large; an effect the other way counts as inactive or inconclusive.

Assays:
[1] = AP1 Signaling Pathway (AID 357; active = well fitted curve in either direction with a large enough effect, not every such curve was filed as active;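 also: ME-180 reporter cells stimulated with EGF at its EC50 level; % is scaled to controls: 0 for no effect and ±100 for the full control effect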)
Outline: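 Beta-lactamase reporter under AP-1 response element, ME-180 background. Stimulus: EC50 EGF. Compound exposure 5 h, 37 °C. Detection: CCF4, 2.5 h RT, 460/530 nm. Values: AC50 from titration.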

[2] = target: Cytochrome P450 1A2 (Homo sapiens) (UniProt P05177); assay: p450-cyp1a2 (AID 410; calls by dose curve;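 also: -100% = full effect of reference inhibitor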)
Outline: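 Inhibition was calculated relative to 57 uM furafylline (full inhibition). The reaction used human CYP1A2 at 20nM with Luciferin-ME at its Km, 100uM, driven by an NADPH-regenerating system for 60 min at room temperature.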

[3] = NFAT Signaling Pathway (AID 444; active = well fitted curve in either direction with a large enough effect, not every such curve was filed as active;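 also: carbachol stimulus at about its EC50 of 1 µM final; % is scaled to controls: 0 for no effect and ±100 for the full control effect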); conditions: Jurkat NFAT-bla M1, carbachol, beta-lactamase ratio, 5 h; at 17.2 µM (top of the series) unless noted
Outline: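 Jurkat cells with NFAT-driven β-lactamase reporter and co-expressed M1 receptor, stimulated with carbachol (final 1 uM, ~EC50), compound titration, 5 h at 37 °C. CCF4 loaded 1 h at RT; 460/530 nm ratio gave %activity and AC50.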

[4] = Stat Signaling Pathway (AID 446; active = well fitted curve in either direction with a large enough effect, not every such curve was filed as active;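 also: ME-180 cervical cancer cells given 40 pM IL-6 alongside compound; SIE-controlled beta-lactamase reporter measured as 460/530 nm FRET emission ratio; % is scaled to controls: 0 for no effect and ±100 for the full control effect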)
Outline: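 Screening format detects activators and inhibitors alike: ME-180 SIE-bla cells stimulated at 40 pM IL-6 for 5 hrs with compound, then dual-emission beta-lactamase read at 405 nm excitation.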

[5] = target: Mitogen-activated protein kinase 10 (Mus musculus) (UniProt Q61831); assay: JNK3 AlphaScreen Assay (AID 530; active = well fitted curve in either direction with a large enough effect, not every such curve was filed as active;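 also: kinase came from lysate of stimulated human HepG2 cells; signal reports phosphorylation of biotinylated GST-cJun 1-79 at Ser73 with 10 µM ATP; % is scaled to controls: 0 for no effect and ±100 for the full control effect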)
Outline: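 qHTS format: compounds tested as titrations against IL-1beta/TNF-alpha-activated HepG2 lysate JNK3 with biotin-GST-cJun substrate and 10 uM ATP at room temperature. Loss of anti-phospho-cJun AlphaScreen signal indicates inhibition.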

[6] = qHTS Assay for Lipid Storage Modulators (AID 1519; calls by dose curve); conditions: Drosophila S3 cells, BODIPY lipid droplet/cell ratio, laser cytometry, cells loaded with oleic acid; for activity change, negative = inhibition: at 25.7 µM (top of the series)
Outline: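 Cells seeded at 5,000 per well were treated with compounds over a concentration series and loaded with oleic acid (400 uM, as added). Lipid droplet fluorescence (488 nm excitation, 500-530 nm channel) was read by laser-scanning cytometry and normalized to 20 uM Triacsin C.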

[7] = target: ATP-dependent 6-phosphofructokinase (Trypanosoma brucei brucei) (UniProt O15648); assay: qHTS Assay to Find Inhibitors of T. brucei phosphofructokinase: hit validation (AID 492961); also: % is scaled to controls: 0 for no effect and ±100 for the full control effect
Outline: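 Luminescence from ADP-Glo reports ADP generated as T. brucei PFK (1.25 nM) phosphorylates 0.5 mM fructose-6-phosphate using 0.1 mM ATP. Reactions ran 45 min at room temperature, pH 8.0.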

[8] = target: Ubiquitin carboxyl-terminal hydrolase 1 (Homo sapiens) (UniProt O94782); assay: Inhibitors of USP1/UAF1: Pilot qHTS (AID 504865);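 also: rhodamine fluorescence freed from ubiquitin-rhodamine substrate followed over time; top concentration of the series differs between compounds; % is scaled to controls: 0 for no effect and ±100 for the full control effect; nearly all actives have a fitted effect of over 35% in size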
Outline: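 Enzyme-free wells gave the negative control, while test wells held 1nM USP1/UAF1 preincubated with compound for 15 min at room temperature. Ub-Rho at 150nM final started the reaction, and fluorescence at 480/540 nm was recorded kinetically.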

[9] = qHTS profiling for inhibitors of Plasmodium falciparum proliferation (AID 504749);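 also: 0% = DMSO vehicle and full inhibition = artemisinin control; nearly all actives have a fitted effect of over 60% in size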; conditions: P. falciparum in erythrocytes, SYBR Green DNA, 72 h, at 12.8 µM (top of the series)
Outline: (§1)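 Readout was DNA-dye fluorescence from lysed cultures, ex 485/em 535 nm. Parasitized red cells had grown 72 h with compound; data scaled between 0.29 uM artemisinin and DMSO wells and corrected using vehicle-only plates.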

C2A = assay: as above; conditions: P. falciparum in erythrocytes, SYBR Green DNA, 72 h; series mostly up to 12.8 µM
Outline: as §1

CP191 = assay: as above; conditions: P. falciparum in erythrocytes, SYBR Green DNA, 72 h; series mostly up to 12.8 µM
Outline: as §1

CP217 = assay: as above; conditions: P. falciparum in erythrocytes, SYBR Green DNA, 72 h; series mostly up to 12.8 µM
Outline: as §1

CP250 = assay: as above; conditions: P. falciparum in erythrocytes, SYBR Green DNA, 72 h; series mostly up to 12.8 µM
Outline: as §1

CP256 = assay: as above; conditions: P. falciparum in erythrocytes, SYBR Green DNA, 72 h; series mostly up to 12.8 µM
Outline: as §1

FAB9 = assay: as above; conditions: P. falciparum in erythrocytes, SYBR Green DNA, 72 h; series mostly up to 12.8 µM
Outline: as §1

JCK = assay: as above; conditions: P. falciparum in erythrocytes, SYBR Green DNA, 72 h; series mostly up to 12.8 µM
Outline: as §1

SC27B = assay: as above; conditions: P. falciparum in erythrocytes, SYBR Green DNA, 72 h; series mostly up to 12.8 µM
Outline: as §1

[10] = target: Glucocorticoid receptor (Homo sapiens) (UniProt P04150); assay: GR-GFP Redistribution (AID 450;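 active = compounds whose dose series gives a full or clear partial fitted curve of increased nuclear translocation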; also: potency is read from the fitted curve at half-maximal effect); conditions: U2OS GR-GFP nuclear translocation, laser cytometry, 2 h
[11] = target: Glucocorticoid receptor (Homo sapiens) (UniProt P04150); assay: GR-EFC Redistribution (AID 451; calls by dose curve; also: potency is read from the fitted curve at half-maximal effect); conditions: CHO-K1 GR-EFC translocation, beta-gal luminescence, 2 h
Outline: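 CHO-K1 cells expressing nuclear EA and GR-ED fragments of b-gal; compounds titrated up to 46 uM final, 2 h at 37 C. GR nuclear translocation read as complemented b-gal luminescence after 1 h RT detection.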

[12] = target: 3',5'-cyclic-AMP phosphodiesterase 4B (Homo sapiens) (UniProt Q07343); assay: qHTS Assay for Inhibitors of PDE-IV (AID 607; active = well fitted activation curve with a large enough effect in the main read-out, with a control signal flat, not every such curve was filed as active; also: % of control where 0% means no effect)
Outline: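 The readout is membrane depolarisation from a cAMP-sensing CNG channel, detected with a potential dye at ex 535/em 590. Cells were HEK293-derived (endogenous PDE-IV) at 1000 cells/well, titrated up to 22.9 uM final.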

[13] = measured here: cell count channel max response
[14] = measured here: lipid channel max response

Chain of Cytochrome P450 1A2 (Homo sapiens) (P05177 whole entry, looked up): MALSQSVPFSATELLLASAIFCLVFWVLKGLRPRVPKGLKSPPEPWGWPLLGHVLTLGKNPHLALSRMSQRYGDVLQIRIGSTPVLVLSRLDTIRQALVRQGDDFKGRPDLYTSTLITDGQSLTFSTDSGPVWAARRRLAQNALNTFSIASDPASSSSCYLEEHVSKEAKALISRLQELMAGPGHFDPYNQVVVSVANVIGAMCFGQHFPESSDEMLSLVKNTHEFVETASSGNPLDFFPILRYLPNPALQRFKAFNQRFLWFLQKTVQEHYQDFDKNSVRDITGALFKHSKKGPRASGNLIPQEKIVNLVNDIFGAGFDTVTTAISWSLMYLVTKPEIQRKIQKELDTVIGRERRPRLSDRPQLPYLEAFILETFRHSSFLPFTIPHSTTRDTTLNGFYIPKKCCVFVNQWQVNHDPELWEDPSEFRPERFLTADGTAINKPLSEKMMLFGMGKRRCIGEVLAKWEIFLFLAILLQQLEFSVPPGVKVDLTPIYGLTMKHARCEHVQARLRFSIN
Chain of Glucocorticoid receptor (Homo sapiens) (P04150 whole entry, looked up, the tested form may be a part): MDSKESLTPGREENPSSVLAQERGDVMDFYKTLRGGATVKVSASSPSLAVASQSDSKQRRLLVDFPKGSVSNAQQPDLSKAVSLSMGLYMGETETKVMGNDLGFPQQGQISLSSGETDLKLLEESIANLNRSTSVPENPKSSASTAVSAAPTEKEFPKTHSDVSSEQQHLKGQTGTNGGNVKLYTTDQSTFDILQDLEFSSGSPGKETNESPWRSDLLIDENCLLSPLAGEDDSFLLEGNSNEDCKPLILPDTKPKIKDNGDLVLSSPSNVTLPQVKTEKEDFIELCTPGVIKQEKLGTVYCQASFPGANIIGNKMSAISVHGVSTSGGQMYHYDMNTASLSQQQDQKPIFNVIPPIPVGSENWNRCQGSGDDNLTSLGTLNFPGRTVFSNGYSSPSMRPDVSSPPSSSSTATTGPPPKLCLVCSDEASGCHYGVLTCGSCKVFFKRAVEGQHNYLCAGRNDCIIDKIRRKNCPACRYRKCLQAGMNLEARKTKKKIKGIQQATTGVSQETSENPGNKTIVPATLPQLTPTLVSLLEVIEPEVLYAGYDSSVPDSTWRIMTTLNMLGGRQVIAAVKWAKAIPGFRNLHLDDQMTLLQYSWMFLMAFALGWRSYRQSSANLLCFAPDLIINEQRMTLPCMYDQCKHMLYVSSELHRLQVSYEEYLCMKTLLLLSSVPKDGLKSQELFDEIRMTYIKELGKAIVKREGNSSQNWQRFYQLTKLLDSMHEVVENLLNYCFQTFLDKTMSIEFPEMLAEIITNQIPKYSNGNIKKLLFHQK
Chain of Ubiquitin carboxyl-terminal hydrolase 1 (Homo sapiens) (O94782 whole entry, looked up): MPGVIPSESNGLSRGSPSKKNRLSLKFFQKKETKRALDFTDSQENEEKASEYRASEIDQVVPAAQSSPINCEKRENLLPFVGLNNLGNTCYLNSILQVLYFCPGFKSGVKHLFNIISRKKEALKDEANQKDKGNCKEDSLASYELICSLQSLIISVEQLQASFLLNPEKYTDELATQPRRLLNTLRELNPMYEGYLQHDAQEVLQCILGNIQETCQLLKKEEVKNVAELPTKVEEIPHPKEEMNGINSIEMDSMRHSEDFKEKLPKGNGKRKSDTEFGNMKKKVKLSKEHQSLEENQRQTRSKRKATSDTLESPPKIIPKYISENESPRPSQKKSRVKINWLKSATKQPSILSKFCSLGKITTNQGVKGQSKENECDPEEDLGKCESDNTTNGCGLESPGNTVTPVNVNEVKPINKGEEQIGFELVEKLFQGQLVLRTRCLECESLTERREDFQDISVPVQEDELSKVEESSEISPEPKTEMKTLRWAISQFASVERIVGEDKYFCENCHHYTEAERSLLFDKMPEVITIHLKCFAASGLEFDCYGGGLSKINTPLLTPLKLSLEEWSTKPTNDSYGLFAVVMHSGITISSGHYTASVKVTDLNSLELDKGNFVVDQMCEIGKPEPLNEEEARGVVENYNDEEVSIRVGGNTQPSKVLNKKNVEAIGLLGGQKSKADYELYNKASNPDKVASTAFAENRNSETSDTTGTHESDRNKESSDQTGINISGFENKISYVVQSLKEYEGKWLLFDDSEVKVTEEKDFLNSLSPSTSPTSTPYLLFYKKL
Chain of ATP-dependent 6-phosphofructokinase (Trypanosoma brucei brucei) (O15648 whole entry, looked up): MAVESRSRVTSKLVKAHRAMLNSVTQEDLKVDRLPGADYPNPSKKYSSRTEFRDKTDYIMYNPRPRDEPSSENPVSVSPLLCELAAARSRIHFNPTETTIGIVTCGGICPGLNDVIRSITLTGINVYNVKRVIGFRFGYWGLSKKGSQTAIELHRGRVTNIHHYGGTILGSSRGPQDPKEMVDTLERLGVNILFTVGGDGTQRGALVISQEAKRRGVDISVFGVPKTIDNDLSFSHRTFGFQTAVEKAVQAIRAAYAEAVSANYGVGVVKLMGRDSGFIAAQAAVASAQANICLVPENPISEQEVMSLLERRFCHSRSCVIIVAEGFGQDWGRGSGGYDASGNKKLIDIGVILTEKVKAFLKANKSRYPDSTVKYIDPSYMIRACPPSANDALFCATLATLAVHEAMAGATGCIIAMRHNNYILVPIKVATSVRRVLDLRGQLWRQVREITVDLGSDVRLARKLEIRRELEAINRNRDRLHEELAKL
Chain of 3',5'-cyclic-AMP phosphodiesterase 4B (Homo sapiens) (Q07343 whole entry, looked up): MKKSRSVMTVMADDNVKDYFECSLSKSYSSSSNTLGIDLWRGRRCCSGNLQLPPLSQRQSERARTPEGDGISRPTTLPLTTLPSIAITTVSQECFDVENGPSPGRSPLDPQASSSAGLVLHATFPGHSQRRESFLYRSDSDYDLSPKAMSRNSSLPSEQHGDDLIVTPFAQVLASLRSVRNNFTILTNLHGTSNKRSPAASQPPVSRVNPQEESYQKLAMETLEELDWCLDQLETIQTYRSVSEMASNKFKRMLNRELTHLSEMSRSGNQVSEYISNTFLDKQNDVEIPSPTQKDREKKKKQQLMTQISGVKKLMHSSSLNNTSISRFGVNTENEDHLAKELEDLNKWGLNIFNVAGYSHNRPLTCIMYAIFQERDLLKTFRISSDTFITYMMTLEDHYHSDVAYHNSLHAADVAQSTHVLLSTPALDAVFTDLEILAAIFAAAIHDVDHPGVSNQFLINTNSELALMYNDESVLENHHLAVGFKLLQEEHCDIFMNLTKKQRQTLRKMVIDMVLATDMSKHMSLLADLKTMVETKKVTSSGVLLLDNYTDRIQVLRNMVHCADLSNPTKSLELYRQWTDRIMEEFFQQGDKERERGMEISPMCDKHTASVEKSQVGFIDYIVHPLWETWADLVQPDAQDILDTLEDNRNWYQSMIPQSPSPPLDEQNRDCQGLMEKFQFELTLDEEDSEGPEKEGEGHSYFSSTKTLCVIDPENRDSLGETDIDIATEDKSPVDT

C[C@H](C(=O)O)c1cccc(Oc2ccccc2)c1
-2.59%: max response [6, 14]
0.75%: max response [6, 13]
inactive: outcome [1] | Potency [2] | activity change, negative = inhibition [3] 4.26% | outcome [4] | Potency [5] | activity change, negative = inhibition [6] 0.849% | outcome [7] | Potency [8] | activity, negative = inhibition ([9]; parasite line A) 2.84% | activity, negative = inhibition ([9]; parasite line B) 14.9% | Potency (C2A) | Potency (CP191) | Potency (CP217) | Potency (CP250) | Potency (CP256) | Potency (FAB9) | Potency (JCK) | Potency (SC27B)

CC(=O)C[C@H](c1ccc([N+](=O)[O-])cc1)c1c(O)c2ccccc2oc1=O
-10.7%: max response [6, 14]
-11.4%: max response [6, 13]
inactive: outcome [1] | Potency [2] | activity change, negative = inhibition [3] -1.36% | outcome [4] | Potency [5] | activity change, negative = inhibition [6] 3.15% | outcome [7] | Potency [8] | activity, negative = inhibition ([9]; parasite line A) 7.55% | activity, negative = inhibition ([9]; parasite line B) 3.6% | Potency (C2A) | Potency (CP191) | Potency (CP217) | Potency (CP250) | Potency (CP256) | Potency (FAB9) | Potency (JCK) | Potency (SC27B)

O=C(O)c1cc2ccccc2c(Cc2cc3ccccc3c(C(=O)O)c2O)c1O (tested in a mixture with another compound)
inactive: outcome [1] | Potency [2] | activity change, negative = inhibition [3] -23% | outcome [4] | Potency [10] > 20.6 µM | Potency [11] > 20.6 µM | Potency [5] | outcome [12] | activity change, negative = inhibition [6] 1.36%
-4.55%: max response [6, 14]
-8.55%: max response [6, 13]
